From the supplement of paper PMC10498489
Hit rate of the full screen: of about 2,300 compounds, about 330 (14%) showed activity. These entries were drawn from the full list. Values without a mark were called inactive.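 How the source made its calls: active = median modified Z-score above 1.96; inactive = 1.96 or below.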

tested on: HepG2 Srxn1-GFP reporter cells (+30 nM CDDO-Me); assay: Srxn1-GFP intensity median modified Z-score relative to plate median; higher = stronger NRF2 / oxidative stress reporter activation, active = hit call of the paper; details: 10 µM; exposure time: 24h
How it was run: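 Each value is the replicate median of a per-plate modified Z-score for GFP intensity in HepG2 Srxn1-GFP BAC reporter cells. The cells (20,000 per well, 96-well plates, three replicate plates) received compound at 10 μM together with an NRF2 activator at 30 nM for 24 h, in ≤0.1% DMSO. Cytoplasmic GFP was quantified per cell from confocal images of formaldehyde-fixed, Hoechst-stained cells, leaving out images with fewer than 100 cells, and scaling used 1.4826 × median absolute deviation.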

Compound | Srxn1-GFP intensity median modified Z-score
CC1=C(CCC(=O)O)c2cc3nc(cc4[nH]c(cc5[nH]c(cc1n2)c(C)c5C(C)O)c(C)c4C(C)O)C(C)=C3CCC(=O)O (stereo not drawn) [euspeclibcmpd1687] | 8.82 (active)
NC(Cc1cc(I)c(Oc2cc(I)c(O)c(I)c2)c(I)c1)C(=O)O (stereo not drawn) [euspeclibcmpd345] | -0.572
N#Cc1ccc2[nH]cc(CCCCN3CCN(c4ccc5oc(C(N)=O)cc5c4)CC3)c2c1 [euspeclibcmpd2178] | 0.321
CCCCCCCCCCCCC[N+](C)(C)Cc1ccccc1 [euspeclibcmpd590] | 3.29 (active)
Oc1ccc2c(c1)OCC1(O)Cc3cc(O)c(O)cc3C21 (stereo not drawn) [euspeclibcmpd1416] | 1.37
COc1[nH]cnc(=NS(=O)(=O)c2ccc(N)cc2)c1OC [euspeclibcmpd917] | -0.467
N=c1[nH]c(=S)c2ncn(C3O[C@H](CO)[C@@H](O)[C@H]3O)c2[nH]1 (stereo partly drawn) [euspeclibcmpd1778] | 41.1 (active)
C#CCCCCCCCCCCCC(O)CC(O)COC(C)=O (stereo not drawn) [euspeclibcmpd1372] | 3.35 (active)
CN1C(=O)OC(C)(C)C1=O [euspeclibcmpd801] | -0.117
CC(C)N=c1nccc[nH]1 [euspeclibcmpd1194] | -0.779
CC(CCC(=O)O)C1CC[C@H]2C3[C@H](O)C[C@@H]4C[C@H](O)CCC4(C)[C@H]3C[C@H](O)C12C (stereo partly drawn) [euspeclibcmpd1325] | -0.323
C[N+](C)(CCOc1ccccc1)Cc1ccccc1 [euspeclibcmpd868] | 2.62 (active)
Cc1cc2nc3c(=O)[nH]c(=O)nc-3n(C[C@@H](O)[C@@H](O)[C@@H](O)COP(=O)(O)O)c2cc1C [euspeclibcmpd2323] | -0.0697
C#C[C@]1(O)CCC2C3CCc4cc(OC5CCCC5)ccc4C3CC[C@@]21C (stereo partly drawn) [euspeclibcmpd466] | 0.485
CON=C(C(=O)NC1C(=O)N2C(C(=O)O)=C(COC(N)=O)CSC12)c1ccco1 (stereo not drawn) [euspeclibcmpd2072] | -0.532
O=C1CC(c2ccc(O)cc2)Oc2ccccc21 (stereo not drawn) [euspeclibcmpd2144] | -0.183
CC1C(=O)CCC2[C@]3(C)CC[C@@]4(C)C5CC(C)(C)CC[C@]5(C)CC[C@]4(C)C3CC[C@]12C (stereo partly drawn) [euspeclibcmpd1606] | -0.261
COc1ccc(-c2coc3c4c(c(CC=C(C)C)c(O)c3c2=O)OC(C)(C)C=C4)cc1 [euspeclibcmpd2167] | -0.398
NC(O)=NO [euspeclibcmpd156] | 0.197
CCC(CCC(C)[C@H]1CCC2C3CC=C4C[C@@H](OC(C)=O)CC[C@]4(C)C3CC[C@@]21C)C(C)C (stereo partly drawn) [euspeclibcmpd1595] | -0.573
COc1ccc(Cc2c[nH]c(=N)[nH]c2=N)cc1OC [euspeclibcmpd456] | -0.0911
CN1C/C(=C/c2cccs2)C(=O)/C(=C/c2cccs2)C1 | 1.25
CCCCC(=O)O[C@H]1CCC2C3CCc4cc(O)ccc4C3CC[C@@]21C (stereo partly drawn) [euspeclibcmpd117] | -0.716
CC(=O)O[C@]1(C(C)=O)CCC2C3=CC(Cl)=C4CC(=O)CC[C@]4(C)C3CC[C@@]21C (stereo partly drawn) [euspeclibcmpd746] | -0.232
CCCCCCCCCCCCCCCC(=O)OC[C@H](NC(=O)C(Cl)Cl)[C@H](O)c1ccc([N+](=O)[O-])cc1 [euspeclibcmpd52] | 0.231

Compound | Srxn1-GFP intensity median modified Z-score
NC(=O)COC(=O)c1ccccc1Nc1cccc(C(F)(F)F)c1 | 1.26
CN(CCOC(c1ccccc1)c1ccccc1)S(C)(=O)=O | 1.57
CCN(CC)CCOc1ccc(/C(=C(\Cl)c2ccccc2)c2ccccc2)cc1 [euspeclibcmpd69] | -1.55
CCC(C)C1NC(=O)C(CCNCS(=O)(=O)O)NC(=O)C(NC(=O)C(CCNCS(=O)(=O)O)NC(=O)C(NC(=O)C(CCNCS(=O)(=O)O)NC(=O)CCCCC(C)C)C(C)O)CCNC(=O)C(C(C)O)NC(=O)C(CCNCS(=O)(=O)O)NC(=O)C(CCNCS(=O)(=O)O)NC(=O)C(C(C)CC)NC1=O (stereo not drawn) [euspeclibcmpd2131] | 0.0847
CCN(CC)CCNC(=O)c1ccc(I)cc1 | 0.454
N=c1[nH]c(=S)c2nc[nH]c2[nH]1 [euspeclibcmpd292] | 28.2 (active)
COc1ccc2[nH]c3cc(Cl)ccc3c(=Nc3cc(CN4CCCC4)c(O)c(CN4CCCC4)c3)c2n1 [euspeclibcmpd1080] | 9.12 (active)
COC(=O)c1cc(OC)c(=O)c2c(OC)c(OC)ccc2c1 [euspeclibcmpd2293] | -0.421
O=C(O)c1cc(N=Nc2ccc(S(=O)(=O)N=c3cccc[nH]3)cc2)ccc1O [euspeclibcmpd280] | -0.614
O=C(OCC(O)CO)c1ccccc1N=c1cc[nH]c2cc(Cl)ccc12 (stereo not drawn) [euspeclibcmpd1054] | 4.38 (active)
CC(=O)Nc1ccc(S(=O)(=O)N=c2o[nH]c(C)c2C)cc1 [euspeclibcmpd798] | -0.176
O=C(O)c1nc2cc(Cl)c(Cl)cc2[nH]c1=O [euspeclibcmpd1804] | -0.361
O=C(C=Cc1ccc(O)cc1)c1ccccc1O [euspeclibcmpd2063] | -0.0605
[Cl][Ca][Cl] [euspeclibcmpd2470] | 1.27
COc1ccccc1O [euspeclibcmpd1265] | -0.0107
Cc1onc(-c2ccccc2Cl)c1C(=O)NC1C(=O)N2C1SC(C)(C)C2C(=O)O (stereo not drawn) [euspeclibcmpd2381] | -0.0695
OC[C@H](O)C(O)[C@@H](O)CO [euspeclibcmpd2128] | -0.222
Oc1cc2c(cc1O)C1c3ccc(O)c(O)c3OCC1(O)C2 (stereo not drawn) [euspeclibcmpd1605] | -0.437
COc1cccc(-c2cc(=O)c3ccc(OC)cc3o2)c1 [euspeclibcmpd2098] | 1.56
N=C(N)N=C(N)NCCc1ccccc1 [euspeclibcmpd898] | 4.79 (active)
CCc1cccc2c(C(=O)COC(=O)c3c4c(nc5ccccc35)CCC(C(C)(C)C)C4)c[nH]c12 (stereo not drawn) | 1.73
CC(NC(CCc1ccccc1)C(=O)O)C(=O)N1CCCC1C(=O)O (stereo not drawn) [euspeclibcmpd609] | 0.185
COc1cc(O)cc(OC)c1OC [euspeclibcmpd1601] | -0.369
CC(=O)OC1CCC2(C)C3CC(=O)C4(C)C(CC5OC6(CCC(C)CO6)[C@@H](C)C54)C3CC[C@H]2C1 (stereo partly drawn) [euspeclibcmpd1545] | -0.224
CCCN1C(=O)/C(=C/c2ccc(-n3ccnc3)cc2)SC1=S | 9.18 (active)

Compound | Srxn1-GFP intensity median modified Z-score
COc1cc([C@@H]2c3cc4c(cc3C(OC3O[C@@H]5COC(C)O[C@H]5[C@H](O)[C@H]3O)C3COC(=O)C32)OCO4)cc(OC)c1O (stereo partly drawn) [euspeclibcmpd356] | 2.43 (active)
OCc1cc(O)c2c(O)c3c(O[C@@H]4O[C@H](CO)[C@@H](O)[C@H](O)[C@H]4O)cccc3c(O[C@@H]3O[C@H](CO)[C@@H](O)[C@H](O)[C@H]3O)c2c1 [euspeclibcmpd932] | 0.277
C=C(CC)C(=O)c1ccc(OCC(=O)O)c(Cl)c1Cl [euspeclibcmpd119] | 14 (active)
CC1(C)O[C@H]2CC(=O)OC[C@]23[C@H]2CC[C@@]4(C)[C@H](c5ccoc5)OC(=O)C5O[C@]54[C@]2(C)C(=O)C[C@@H]13 (stereo partly drawn) [euspeclibcmpd1497] | 0.563
NC[C@@H]1O[C@H](O[C@@H]2[C@@H](CO)OC(O[C@@H]3[C@@H](O)[C@H](N)C[C@H](N)[C@H]3OC3O[C@H](CN)[C@@H](O)[C@H](O)[C@H]3N)[C@@H]2O)[C@H](N)[C@@H](O)[C@@H]1O (stereo partly drawn) [euspeclibcmpd206] | 0.688
O=C(O)c1cc(=O)[nH]c(=O)[nH]1 [euspeclibcmpd1192] | -0.551
C[C@H](CCC(=O)NCC(=O)O)[C@H]1CCC2C3C(C[C@H](O)[C@@]21C)[C@@]1(C)CC[C@@H](O)CC1C[C@H]3O (stereo partly drawn) [euspeclibcmpd1671] | -0.257
N=C(N)N [euspeclibcmpd2417] | -0.496
CC(=O)OCC(=O)[C@@]1(O)[C@@H](C)CC2C3CC=C4CC(=O)C=C[C@]4(C)[C@@]3(F)[C@@H](O)C[C@@]21C (stereo partly drawn) [euspeclibcmpd2268] | 0.239
O=c1c(O)c(-c2ccc(O)c(O)c2)oc2c(O[C@@H]3O[C@H](CO)[C@H](O)[C@@H](O)[C@H]3O)c(O)cc(O)c12 [euspeclibcmpd1755] | -0.613
Clc1ccc(CSC(Cn2ccnc2)c2ccc(Cl)cc2Cl)cc1 (stereo not drawn) [euspeclibcmpd401] | 22.5 (active)
O=C(NCCC(=O)N1CCN(Cc2ccc3c(c2)OCO3)CC1)c1ccc(Cl)cc1 | 1.31
CON=C(C(=O)NC1C(=O)N2C(C(=O)OC(C)OC(C)=O)=C(COC(N)=O)CSC12)c1ccco1 (stereo not drawn) [euspeclibcmpd658] | 0.198
O=C(c1ccc(COc2ccc(Cl)cc2)cc1)N1CCN(Cc2ccc3c(c2)OCO3)CC1 | 1.17
O=S1(=O)CCC(N(C2CC2)S(=O)(=O)c2ccc(F)c(Cl)c2)C1 (stereo not drawn) | 1.31
CC(=O)Oc1ccccc1C(=O)N=c1[nH]cc([N+](=O)[O-])s1 [euspeclibcmpd615] | 2.79 (active)
S=C=Nc1ccc(N=C=S)cc1 [euspeclibcmpd1177] | 20.6 (active)
C/C=C/CC(C)C(O)C1C(=O)NC(CC)C(=O)N(C)CC(=O)N(C)C(CC(C)C)C(=O)NC(C(C)C)C(=O)N(C)C(CC(C)C)C(=O)NC(C)C(=O)NC(C)C(=O)N(C)C(CC(C)C)C(=O)N(C)C(CC(C)C)C(=O)N(C)C(C(C)C)C(=O)N1C (stereo not drawn) [euspeclibcmpd445] | 8.19 (active)
O=C1OCCc2oc(O)cc21 [euspeclibcmpd1348] | 33 (active)
CN1C(C(=O)N=c2cccc[nH]2)C(=O)c2sc(Cl)cc2S1(=O)=O (stereo not drawn) [euspeclibcmpd458] | -0.432
O=C1OC(c2ccc(O)cc2)(c2ccc(O)cc2)c2ccccc21 [euspeclibcmpd234] | 1.62
CC1(C(=O)O)CCC2(C)CCC3(C)C(=C2C1)CC(=O)C1C2(C)CCC(O)C(C)(C)C2CCC13C (stereo not drawn) [euspeclibcmpd1963] | -0.0731
COc1ccc(C(=O)/C=C/c2ccccc2)cc1 [euspeclibcmpd1565] | 26.7 (active)
